Results filed as inconclusive are left out. Active and inactive are the calls of the source. How the source made its calls: active means hit-call score of the fitted dose curve at least 0.9, where 1 is the maximum; inconclusive means response in the unintended direction; inactive means score below 0.9.
What follows are molecules tested against human Peroxisome Proliferator-activated Receptor alpha (PPARa), PPARA (gene 5465) (UniProt Q07869) (assay: ATG_PPARa_TRANS: Attagene TRANS-FACTORIAL HepG2 Assay for human Peroxisome Proliferator-activated Receptor alpha (PPARa) (AID 2283001);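 on AC50: potency for gain of reporter signal over DMSO so agonist or activator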).
Sequence of human Peroxisome Proliferator-activated Receptor alpha (PPARa), PPARA (gene 5465) (Q07869 whole entry, looked up): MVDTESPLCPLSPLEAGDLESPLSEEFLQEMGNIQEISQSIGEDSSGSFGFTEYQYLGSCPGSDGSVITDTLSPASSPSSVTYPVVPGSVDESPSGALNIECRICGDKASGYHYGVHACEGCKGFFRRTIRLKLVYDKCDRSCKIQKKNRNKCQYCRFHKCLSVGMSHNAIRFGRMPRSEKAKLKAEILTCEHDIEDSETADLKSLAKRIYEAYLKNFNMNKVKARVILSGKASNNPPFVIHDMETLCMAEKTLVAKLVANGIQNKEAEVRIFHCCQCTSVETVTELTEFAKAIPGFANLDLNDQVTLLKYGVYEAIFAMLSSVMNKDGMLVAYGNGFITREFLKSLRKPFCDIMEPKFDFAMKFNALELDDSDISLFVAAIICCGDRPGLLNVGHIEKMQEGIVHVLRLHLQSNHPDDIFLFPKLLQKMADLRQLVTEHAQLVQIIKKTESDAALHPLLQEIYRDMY
Experimental: ATG_TRANS is a cell-based, multiplexed-readout assay that uses HepG2, a human liver cell line, with measurements taken at 24 hours after chemical dosing in a 24-well plate.ATG_PPARa_TRANS is one of 30 assay component(s) measured or calculated from the ATG_TRANS assay. It is designed to make measurements of mRNA induction, a form of inducible reporter, as detected with fluorescence intensity signals by Reverse transcription polymerase chain reaction (RT-PCR) and Capillary electrophoresis technology.Data from the assay component ATG_PPARa_TRANS was analyzed into 1 assay endpoint. This assay endpoint, ATG_PPARa_TRANS, was analyzed in the positive analysis fitting direction relative to DMSO as the negative control and baseline of activity. Using a type of inducible reporter, measures of mRNA for gain-of-signal activity can be used to understand the reporter gene at the transcription factor-level as they relate to the gene PPARA. Furthermore, this assay endpoint can be referred to as a primary readout, because this assay has produced multiple assay endpoints where this one serves a reporter gene function. To generalize the intended target to other relatable targets, this assay endpoint is annotated to the nuclear receptor intended target family, where the subfamily is non-steroidal.
Human liver HepG2 cells are transiently transfected with multiple reporter transcription units (MRTUs) in 6-well plates using FuGene 6 reagent (Roche; 3 ml FuGene/1 mg DNA). The MRTU constructs are regulated by a cis-regulating element (promoter). […] A major difference between the CIS and TRANS system is that in CIS activities of endogenous TFs are measured, whereas the TRANS assay evaluates changes in activities of exogenous, chimeric NR-Gal4 proteins. […] At the end of 24 hour incubation, total RNA was isolated using TriZol reagent (Invitrogen). The isolated RNA is then reverse-transcribed using oligo(dT) primer and Mo-MLV reverse transcriptase (Invitrogen) with DNAse I (Ambion) treatment for 30 min. The one-tenth of the produced cDNA was amplified by PCR using Taq DNA polymerase (Invitrogen) and two reporter sequence-specific primers. The PCR products were fluorescently labeled by primer extension with 6-arboxyfluorescein (6-FAM) 5'-labeled reporter sequence-specific primer (2 min at 95 C, 20 s at 68 C and 10 min at 72 C) and these products were digested with 5U of HpaI (New England Biolabs) for 2h at 37 C. The fragments were purified using Qiaquick PCR columns (Qiagen), analyzed on an ABI 3130xL genetic analyzer (Applied Biosystems) with peak positions identified by using a set of X-rhodamine (ROX)-labeled MapMarker1000 molecular weight standards (BioVentures). The raw capillary electrophoresis data was processed using Attagraph software (Attagene).

outcome, inactive:
CCCCCCCCCCCCOCCO
C/C=C(\C)C(=O)OCc1ccccc1
C=C(C)C(=O)OCc1ccccc1
Cc1ccc(Nc2ccc(O)c3c2C(=O)c2ccccc2C3=O)cc1
CCn1c2ccccc2c2cc(N)ccc21
O=S(=O)(O)c1cccc2c(S(=O)(=O)O)cccc12
Cc1ccc(C=O)cc1
CCCCCCCCCCCCCCCC(=O)OC[C@H](O)[C@H]1OC(=O)C(O)=C1O
CCCCCC=CCC(=O)OC
CC(C)=CCO
CC(C)c1ccc(C(C)C)cc1
OC1C(O)C(O)C(O)C(O)C1O (stereo not given)
CCC(=O)OCCC(C)CCC=C(C)C (stereo not given)
CCCCCCCCCCCCSC
NCCCCCCN
C=C(C)C(=O)O
Nc1cc(Cl)c(O)c(Cl)c1
CCCCNC(=O)NS(=O)(=O)c1ccc(C)cc1
C=C[Si](OCC)(OCC)OCC
CC1(C)C(=O)N(Br)C(=O)N1Cl
CCN(CC)c1ccc(C(=C2C=CC(=[N+](CC)CC)C=C2)c2ccc(S(=O)(=O)O)cc2S(=O)(=O)[O-])cc1
CCCCC(CC)COC(=O)/C=C\C(=O)OCC(CC)CCCC (stereo not given)
CCO[Si](CCCS)(OCC)OCC
CCCC(=O)C(C)=O
O=C1NC(=O)c2ccccc21
C=CCOC(=O)CCC1CCCCC1
CC(C)(C)C(=O)c1ccccc1
O=C(Cl)c1cccc(C(=O)Cl)c1
O=C[C@@H](O)[C@H](O)[C@H](O)CO
NC(N)=NC(=O)c1nc(Cl)c(N)nc1N
Cc1ccc(S)cc1
OC1OC[C@@H](O)[C@H](O)[C@H]1O (stereo not given in full)
OCC(CO)(CO)COCC(CO)(CO)CO
O=C1CCc2ccccc2O1
O=C(Oc1ccccc1)c1ccc(O)cc1
CCC(O)CO (stereo not given)

AC50, active:
Clc1ccc2c(c1)C(N1CCNCC1)=Nc1ccccc1O2 53.9 µM
C=CC(=O)OCC(O)COc1ccccc1 (stereo not given) 17.3 µM
O=C1CCCCCCCCCCCCCCO1 100 µM
CCCCCCCCCCCCCCCC(=O)O 26.5 µM

Reference: PubChem BioAssay (EPA / NIEHS)
